Data on 6 compounds can be found in PubChem BioAssay (EPA / NIEHS).

Test [1] addresses human Peroxisome Proliferator-activated Receptor delta (PPARd), PPARD (gene 5467) (UniProt Q03181). The test can be described thus: ATG_PPARd_TRANS: Attagene TRANS-FACTORIAL HepG2 Assay for human Peroxisome Proliferator-activated Receptor delta (PPARd) (AID 2283002). The method, boiled down:
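HepG2 cells transiently transfected with GAL4-UAS multiplexed reporter units driven by exogenous chimeric NR-GAL4 proteins; 24 h compound exposure. Reporter mRNA measured by RT-PCR, 6-FAM primer extension, HpaI digestion and capillary electrophoresis; gain of signal fitted relative to DMSO.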

The target of test [2] is Retinoic acid receptor alpha (Homo sapiens) (UniProt P10276). The test can be described thus: ATG_RARa_TRANS: Attagene TRANS-FACTORIAL HepG2 Assay for human Retinoic Acid Receptor alpha (RARa) (AID 2283005). The method, boiled down: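 HepG2 transiently transfected with multiplex GAL4-UAS reporter units including a human RARa–GAL4 chimera; 24 h compound exposure. Reporter mRNA quantified by RT-PCR, 6-FAM labeling and capillary electrophoresis; gain of signal versus DMSO.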

A short description of test [3]: BSK_3C_Proliferation: Cell Proliferation Assessment in the BioMAP Diversity Plus: 3C Assay (AID 2283006; active = hit-call score of the fitted dose curve at least 0.9, where 1 is the maximum; inactive = score below 0.9;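 for AC50: potency may reflect either rise or fall in cell number versus DMSO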). Particulars: primary human endothelial cells (HUVEC). Put shortly:
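Human umbilical vein endothelial cells were grown sub-confluent and exposed to chemical for 48 h, then fixed with 10% TCA and stained with 0.1% sulforhodamine B; absorbance at 560 nm gave relative cell number, fitted bidirectionally against DMSO baseline.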

Test [4] concerns the target Peroxisome proliferator-activated receptor gamma (Homo sapiens) (UniProt P37231). The test can be described thus: ATG_PPARg_TRANS: Attagene TRANS-FACTORIAL HepG2 Assay for human Peroxisome Proliferator-activated Receptor-gamma (PPARg) (AID 2283007). Put shortly:
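Liver-derived HepG2 cells expressing an exogenous NR-Gal4 chimera alongside GAL4-UAS reporter genes; 24 h exposure. Fluorescence of reporter RT-PCR products, separated by capillary electrophoresis, gives mRNA induction relative to DMSO.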

Test [5] addresses human RAR-related Orphan Receptor gamma (RORg), RORC (gene 6097) (UniProt P51449). Description: ATG_RORg_TRANS: Attagene TRANS-FACTORIAL HepG2 Assay for human RAR-related Orphan Receptor gamma (RORg) (AID 2283011). The method, boiled down:
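Readout: reporter transcript induction (RT-PCR, fluorescent primer extension, capillary electrophoresis) after 24 h compound exposure of transiently transfected HepG2 cells carrying a RORg-Gal4 chimera and GAL4-UAS reporters; DMSO served as baseline, with increasing signal fitted.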

Test [6] has as its target Retinoic acid receptor RXR-alpha (Homo sapiens) (UniProt P19793). The test can be described thus: ATG_RXRa_TRANS: Attagene TRANS-FACTORIAL HepG2 Assay for human Retinoid X Receptor alpha (RXRa) (AID 2283012). Put shortly:
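HepG2 cells transiently transfected with multiplexed GAL4-UAS reporter units and chimeric NR-GAL4 fusions, dosed 24 h. Reporter mRNA measured by RT-PCR, FAM labelling, HpaI digestion and capillary electrophoresis; gain-of-signal fitted relative to DMSO baseline.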

Test [7] addresses human Thyroid Receptor alpha (THRa1), THRA (gene 7067) (UniProt P10827). Description: ATG_THRa1_TRANS: Attagene TRANS-FACTORIAL HepG2 Assay for human Thyroid Receptor alpha (THRa1) (AID 2283014). Put shortly: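 HepG2 cells transiently transfected with multiplexed GAL4-UAS reporter units for exogenous chimeric THRa1-Gal4; reporter mRNA measured 24 h after dosing by RT-PCR, 6-FAM labelling, HpaI digestion and capillary electrophoresis. Gain-of-signal fitted versus DMSO baseline.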

Read-out in test [8]: E-selectin (Homo sapiens) (UniProt P16581)
Description: BSK_3C_Eselectin: BioMAP Diversity Plus: 3C Assay for Eselectin Biomarker Activity (AID 2283015; active = hit-call score of the fitted dose curve at least 0.9, where 1 is the maximum; inactive = score below 0.9;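 for outcome: cell surface E-selectin protein quantified by ELISA 24 h after dosing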). Particulars: primary human endothelial cells (HUVEC); actives raise or lower the signal. Put shortly: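 Primary human umbilical vein endothelial cells (3C system) were dosed with chemical and cell-surface E-selectin measured by ELISA 24 h later. Bidirectional curve fitting used DMSO as negative control and baseline.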

Read-out in test [9]: Interleukin-1 alpha (IL1a), IL1A (gene 3552)
Description: BSK_BE3C_IL1a: BioMAP Diversity Plus: BE3C Assay for Interleukin-1 alpha (IL1a) Biomarker Activity (AID 2283016; active = hit-call score of the fitted dose curve at least 0.9, where 1 is the maximum; inactive = score below 0.9). Particulars: primary human bronchial epithelial cells; actives raise or lower the signal. The method, boiled down:
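Human primary bronchial epithelial cells (BE3C system) were dosed with compound and IL-1a measured by ELISA 24 h later. Activity was fitted bidirectionally against DMSO baseline; cytotoxicity was tracked in parallel cultures by SRB total-protein staining.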

Read-out in test [10]: Monocyte Chemoattractant Protein-1 (MCP1), CCL2 (gene 6347)
The test can be described thus: BSK_3C_MCP1: BioMAP Diversity Plus: 3C Assay for Monocyte Chemoattractant Protein-1 (MCP1) Biomarker Activity (AID 2283017; active = hit-call score of the fitted dose curve at least 0.9, where 1 is the maximum; inactive = score below 0.9). The following applies: primary human endothelial cells (HUVEC); actives raise or lower the signal. Put shortly: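 Primary human umbilical vein endothelial cells (3C system) were exposed to test chemical for 24 h, after which MCP-1 was quantified by ELISA. Activity was fitted bidirectionally against DMSO as negative control and baseline.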

Read-out in test [11]: Monocyte Chemoattractant Protein-1 (MCP1), CCL2 (gene 6347)
The test can be described thus: BSK_4H_MCP1: BioMAP Diversity Plus: 4H Assay for Monocyte Chemoattractant Protein-1 (MCP1) Biomarker Activity (AID 2283018; active = hit-call score of the fitted dose curve at least 0.9, where 1 is the maximum; inactive = score below 0.9). Particulars: primary human endothelial cells (HUVEC); actives raise or lower the signal. Put shortly: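 Human umbilical vein endothelial cells (4H system) dosed with chemical; MCP-1 measured by ELISA 24 h after dosing. Bidirectional curve fitting against DMSO negative control as baseline; parallel SRB total-protein staining tracks overt cytotoxicity.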

Read-out in test [12]: Human Leukocyte Antigen - DR isotype (HLADR), HLA-DRA (gene 3122)
Description: BSK_3C_HLADR: BioMAP Diversity Plus: 3C Assay for Human Leukocyte Antigen - DR isotype (HLADR) Biomarker Activity (AID 2283019; active = hit-call score of the fitted dose curve at least 0.9, where 1 is the maximum; inactive = score below 0.9;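 for outcome: ELISA of cell-surface HLA-DR on HUVEC 24 h after dosing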). The following applies: primary human endothelial cells (HUVEC); actives raise or lower the signal. The method, boiled down:
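Primary human umbilical vein endothelial cells (3C system) were dosed with compound and cell-surface HLA-DR was quantified by ELISA at 24 h. Activity was fitted bidirectionally against DMSO as negative control and baseline.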

Read-out in test [13]: Interleukin-8 (IL8), CXCL8 (gene 3576)
The test can be described thus: BSK_3C_IL8: BioMAP Diversity Plus: 3C Assay for Interleukin-8 (IL8) Biomarker Activity (AID 2283020; active = hit-call score of the fitted dose curve at least 0.9, where 1 is the maximum; inactive = score below 0.9). Particulars: primary human endothelial cells (HUVEC); actives raise or lower the signal. The method, boiled down: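 Primary human umbilical vein endothelial cells (3C system) were exposed to test chemical for 24 h, then IL-8 was quantified by ELISA. Responses were fitted bidirectionally against DMSO vehicle as baseline.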

Read-out in test [14]: Monokine induced gamma interferon (MIG), CXCL9 (gene 4283)
Description: BSK_3C_MIG: BioMAP Diversity Plus: 3C Assay for Monokine induced gamma interferon (MIG) Biomarker Activity (AID 2283021; active = hit-call score of the fitted dose curve at least 0.9, where 1 is the maximum; inactive = score below 0.9). The following applies: primary human endothelial cells (HUVEC); actives raise or lower the signal. Put shortly:
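Primary human umbilical vein endothelial cells in the 3C system were exposed to chemical for 24 h, after which MIG was quantified by ELISA. Activity was fitted bidirectionally against DMSO as negative control and baseline.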

For test [15], the target named is human Peroxisome Proliferator-activated Receptor alpha (PPARa), PPARA (gene 5465) (UniProt Q07869). Description: ATG_PPARa_TRANS: Attagene TRANS-FACTORIAL HepG2 Assay for human Peroxisome Proliferator-activated Receptor alpha (PPARa) (AID 2283001). The method, boiled down: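 Measures transcriptional activity of an exogenous chimeric PPARa-Gal4 protein in transiently transfected HepG2 cells after 24 h dosing. Reporter mRNA quantified via RT-PCR and capillary electrophoresis; DMSO served as negative control.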

In test [16] the target is Nuclear receptor subfamily 1 group I member 2 (Homo sapiens) (UniProt O75469). The test can be described thus: ATG_PXR_TRANS: Attagene TRANS-FACTORIAL HepG2 Assay for human Pregnane X Receptor (PXR) (AID 2283008). The method, boiled down:
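Measures mRNA induction of a GAL4-UAS-driven reporter in human HepG2 cells transiently expressing PXR fused to Gal4, following 24 h treatment. DMSO served as negative control and baseline.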

Test [17] deals with human Retinoic Acid Receptor gamma (RARg), RARG (gene 5916) (UniProt P13631). Description: ATG_RARg_TRANS: Attagene TRANS-FACTORIAL HepG2 Assay for human Retinoic Acid Receptor gamma (RARg) (AID 2283009). The method, boiled down: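 HepG2 cells transiently transfected with multiplexed reporter units expressing chimeric RARg-GAL4 and GAL4-UAS-driven reporters; 24 h compound exposure. Reporter mRNA quantified by RT-PCR with fluorescent labelling and capillary electrophoresis; gain-of-signal fitted relative to DMSO baseline.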

Test [18] concerns the target human RAR-related Orphan Receptor beta (RORb), RORB (gene 6096) (UniProt Q92753). Description: ATG_RORb_TRANS: Attagene TRANS-FACTORIAL HepG2 Assay for human RAR-related Orphan Receptor beta (RORb) (AID 2283010). Put shortly:
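HepG2 cells were transiently transfected with multiplexed GAL4-UAS reporter units expressing chimeric nuclear receptor–GAL4 proteins, then dosed for 24 h. Reporter mRNA was quantified by RT-PCR with fluorescent labelling and capillary electrophoresis; gain of signal was fitted relative to DMSO.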

For test [19], the target named is human Retinoid X Receptor beta (RXRb), RXRB (gene 6257) (UniProt P28702). The test can be described thus: ATG_RXRb_TRANS: Attagene TRANS-FACTORIAL HepG2 Assay for human Retinoid X Receptor beta (RXRb) (AID 2283013). The method, boiled down:
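HepG2 cells transiently transfected with multiplexed reporter units driven by GAL4-UAS and exogenous chimeric NR-Gal4 proteins; treated 24 h. Reporter mRNA measured by RT-PCR, 6-FAM labelling and capillary electrophoresis; gain-of-signal fitted versus DMSO baseline.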

Read-out in test [20]: Intercellular Adhesion Molecule 1 (ICAM1), ICAM1 (gene 3383)
The test can be described thus: BSK_3C_ICAM1: BioMAP Diversity Plus: 3C Assay for Intercellular Adhesion Molecule 1 (ICAM1) Biomarker Activity (AID 2283003; active = hit-call score of the fitted dose curve at least 0.9, where 1 is the maximum; inactive = score below 0.9). Particulars: primary human endothelial cells (HUVEC); actives raise or lower the signal. Put shortly:
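Primary human umbilical vein endothelial cells in the BioMAP 3C system were exposed to chemicals for 24 h, then ICAM-1 was quantified by ELISA. Activity was fitted bidirectionally against the DMSO negative control baseline.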

Inconclusive results are not listed. Some compounds were tested as several samples or in several runs, with calls that do not always agree. Active and inactive are the calls of the source. Rule for the calls, unless noted: active = hit-call score of the fitted dose curve at least 0.9, where 1 is the maximum; inconclusive = response in the unintended direction; inactive = score below 0.9.

Chain of E-selectin (Homo sapiens) (P16581 whole entry, looked up): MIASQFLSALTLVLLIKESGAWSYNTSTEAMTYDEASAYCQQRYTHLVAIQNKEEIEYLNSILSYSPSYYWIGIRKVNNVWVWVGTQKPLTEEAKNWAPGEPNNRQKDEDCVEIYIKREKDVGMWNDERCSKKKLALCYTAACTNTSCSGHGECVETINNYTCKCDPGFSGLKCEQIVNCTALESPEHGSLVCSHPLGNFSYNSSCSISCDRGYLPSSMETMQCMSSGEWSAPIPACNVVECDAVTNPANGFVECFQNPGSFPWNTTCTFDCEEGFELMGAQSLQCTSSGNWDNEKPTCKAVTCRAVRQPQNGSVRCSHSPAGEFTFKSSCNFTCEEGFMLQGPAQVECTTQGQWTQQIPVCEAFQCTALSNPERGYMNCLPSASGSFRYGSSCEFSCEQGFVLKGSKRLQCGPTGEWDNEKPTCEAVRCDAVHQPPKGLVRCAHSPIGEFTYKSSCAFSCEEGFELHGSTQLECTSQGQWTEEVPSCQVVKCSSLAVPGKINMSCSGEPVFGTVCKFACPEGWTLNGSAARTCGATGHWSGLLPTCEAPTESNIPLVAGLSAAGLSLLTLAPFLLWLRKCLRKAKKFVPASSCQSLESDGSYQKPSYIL
Chain of human Thyroid Receptor alpha (THRa1), THRA (gene 7067) (P10827 whole entry, looked up, the tested form may be a part): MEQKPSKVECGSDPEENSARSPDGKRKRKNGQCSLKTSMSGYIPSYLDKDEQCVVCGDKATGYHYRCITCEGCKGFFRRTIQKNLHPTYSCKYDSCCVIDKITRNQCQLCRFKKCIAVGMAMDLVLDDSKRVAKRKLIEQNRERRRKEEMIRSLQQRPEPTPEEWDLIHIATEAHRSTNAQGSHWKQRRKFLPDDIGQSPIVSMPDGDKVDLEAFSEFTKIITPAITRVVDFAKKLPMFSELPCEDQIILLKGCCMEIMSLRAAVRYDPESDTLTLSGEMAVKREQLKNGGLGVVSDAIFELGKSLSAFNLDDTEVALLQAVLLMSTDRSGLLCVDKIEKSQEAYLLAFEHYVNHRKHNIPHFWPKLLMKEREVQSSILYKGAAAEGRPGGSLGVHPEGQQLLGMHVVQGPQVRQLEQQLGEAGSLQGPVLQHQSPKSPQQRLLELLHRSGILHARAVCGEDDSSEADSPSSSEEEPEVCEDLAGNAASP
Chain of Nuclear receptor subfamily 1 group I member 2 (Homo sapiens) (O75469 whole entry, looked up, the tested form may be a part): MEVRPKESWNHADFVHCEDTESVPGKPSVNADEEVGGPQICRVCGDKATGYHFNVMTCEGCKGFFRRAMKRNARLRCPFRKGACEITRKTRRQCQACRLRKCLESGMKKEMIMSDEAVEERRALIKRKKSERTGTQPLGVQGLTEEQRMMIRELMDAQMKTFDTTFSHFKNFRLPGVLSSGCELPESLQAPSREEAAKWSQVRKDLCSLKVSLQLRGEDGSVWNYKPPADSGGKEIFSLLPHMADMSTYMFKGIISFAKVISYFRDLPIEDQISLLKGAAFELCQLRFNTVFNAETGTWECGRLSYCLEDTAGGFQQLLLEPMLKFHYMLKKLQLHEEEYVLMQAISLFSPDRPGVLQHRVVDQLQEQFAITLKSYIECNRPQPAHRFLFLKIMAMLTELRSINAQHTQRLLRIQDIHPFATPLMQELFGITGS
Chain of human Retinoic Acid Receptor gamma (RARg), RARG (gene 5916) (P13631 whole entry, looked up, the tested form may be a part): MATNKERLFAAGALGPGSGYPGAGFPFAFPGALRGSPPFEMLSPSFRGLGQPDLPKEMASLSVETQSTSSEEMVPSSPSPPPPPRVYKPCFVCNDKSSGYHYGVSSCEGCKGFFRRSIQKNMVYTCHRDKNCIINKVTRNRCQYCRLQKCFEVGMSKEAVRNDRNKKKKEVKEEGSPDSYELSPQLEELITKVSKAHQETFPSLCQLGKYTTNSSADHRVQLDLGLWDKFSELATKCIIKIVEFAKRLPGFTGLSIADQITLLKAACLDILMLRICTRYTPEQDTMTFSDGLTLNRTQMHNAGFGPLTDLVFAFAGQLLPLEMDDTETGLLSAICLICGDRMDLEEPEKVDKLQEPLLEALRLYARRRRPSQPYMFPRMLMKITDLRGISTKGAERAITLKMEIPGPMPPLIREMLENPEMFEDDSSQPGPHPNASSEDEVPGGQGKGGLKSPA
Chain of human Peroxisome Proliferator-activated Receptor alpha (PPARa), PPARA (gene 5465) (Q07869 whole entry, looked up, the tested form may be a part): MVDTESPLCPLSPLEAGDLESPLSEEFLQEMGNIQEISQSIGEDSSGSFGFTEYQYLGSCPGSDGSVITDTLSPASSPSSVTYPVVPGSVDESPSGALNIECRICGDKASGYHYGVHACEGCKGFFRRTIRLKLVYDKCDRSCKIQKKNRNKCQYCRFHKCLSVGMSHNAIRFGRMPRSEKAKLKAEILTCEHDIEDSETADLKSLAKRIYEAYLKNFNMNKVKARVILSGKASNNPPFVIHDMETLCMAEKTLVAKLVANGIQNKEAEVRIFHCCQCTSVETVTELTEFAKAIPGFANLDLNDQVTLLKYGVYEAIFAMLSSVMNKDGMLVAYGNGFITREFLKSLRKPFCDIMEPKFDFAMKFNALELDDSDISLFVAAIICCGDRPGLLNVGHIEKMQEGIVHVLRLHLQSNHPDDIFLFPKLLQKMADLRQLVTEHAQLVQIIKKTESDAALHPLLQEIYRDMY
Chain of Retinoic acid receptor alpha (Homo sapiens) (P10276 whole entry, looked up, the tested form may be a part): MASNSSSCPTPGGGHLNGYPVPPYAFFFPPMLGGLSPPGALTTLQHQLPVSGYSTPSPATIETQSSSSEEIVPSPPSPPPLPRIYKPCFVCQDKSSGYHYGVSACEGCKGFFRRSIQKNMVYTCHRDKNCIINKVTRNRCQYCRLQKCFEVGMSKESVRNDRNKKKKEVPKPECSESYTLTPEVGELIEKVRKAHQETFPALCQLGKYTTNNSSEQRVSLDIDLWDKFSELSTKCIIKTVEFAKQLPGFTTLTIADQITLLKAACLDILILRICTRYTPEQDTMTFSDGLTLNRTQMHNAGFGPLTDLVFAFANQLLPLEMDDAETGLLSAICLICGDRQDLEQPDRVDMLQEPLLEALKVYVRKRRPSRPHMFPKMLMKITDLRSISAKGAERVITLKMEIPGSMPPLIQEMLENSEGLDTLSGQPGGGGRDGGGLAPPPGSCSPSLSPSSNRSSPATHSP
Chain of Retinoic acid receptor RXR-alpha (Homo sapiens) (P19793 whole entry, looked up, the tested form may be a part): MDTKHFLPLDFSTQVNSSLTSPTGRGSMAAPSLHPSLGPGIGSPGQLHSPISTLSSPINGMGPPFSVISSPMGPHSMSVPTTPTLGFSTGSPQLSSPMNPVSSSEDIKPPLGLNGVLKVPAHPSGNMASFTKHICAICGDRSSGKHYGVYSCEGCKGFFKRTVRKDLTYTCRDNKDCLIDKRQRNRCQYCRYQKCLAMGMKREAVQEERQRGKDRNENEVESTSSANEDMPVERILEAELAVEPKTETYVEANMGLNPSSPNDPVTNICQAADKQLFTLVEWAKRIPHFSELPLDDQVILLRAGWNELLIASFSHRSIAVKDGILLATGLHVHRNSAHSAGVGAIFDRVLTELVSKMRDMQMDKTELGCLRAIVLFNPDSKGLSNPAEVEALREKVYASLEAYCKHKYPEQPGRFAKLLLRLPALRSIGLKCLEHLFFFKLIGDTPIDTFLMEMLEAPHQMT
Chain of human Retinoid X Receptor beta (RXRb), RXRB (gene 6257) (P28702 whole entry, looked up, the tested form may be a part): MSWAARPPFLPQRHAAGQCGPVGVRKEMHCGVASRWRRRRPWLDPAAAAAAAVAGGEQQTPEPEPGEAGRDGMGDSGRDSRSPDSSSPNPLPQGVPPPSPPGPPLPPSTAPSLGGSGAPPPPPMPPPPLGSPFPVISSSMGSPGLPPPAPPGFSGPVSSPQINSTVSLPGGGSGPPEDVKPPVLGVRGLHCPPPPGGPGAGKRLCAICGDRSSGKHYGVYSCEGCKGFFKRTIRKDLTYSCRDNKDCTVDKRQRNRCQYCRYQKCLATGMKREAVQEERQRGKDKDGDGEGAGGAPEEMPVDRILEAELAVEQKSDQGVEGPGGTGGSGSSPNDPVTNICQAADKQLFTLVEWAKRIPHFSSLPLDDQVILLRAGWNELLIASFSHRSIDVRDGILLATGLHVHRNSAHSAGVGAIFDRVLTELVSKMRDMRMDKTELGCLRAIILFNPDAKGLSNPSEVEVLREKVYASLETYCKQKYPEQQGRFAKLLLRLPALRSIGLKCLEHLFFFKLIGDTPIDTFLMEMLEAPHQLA
Chain of human RAR-related Orphan Receptor beta (RORb), RORB (gene 6096) (Q92753 whole entry, looked up, the tested form may be a part): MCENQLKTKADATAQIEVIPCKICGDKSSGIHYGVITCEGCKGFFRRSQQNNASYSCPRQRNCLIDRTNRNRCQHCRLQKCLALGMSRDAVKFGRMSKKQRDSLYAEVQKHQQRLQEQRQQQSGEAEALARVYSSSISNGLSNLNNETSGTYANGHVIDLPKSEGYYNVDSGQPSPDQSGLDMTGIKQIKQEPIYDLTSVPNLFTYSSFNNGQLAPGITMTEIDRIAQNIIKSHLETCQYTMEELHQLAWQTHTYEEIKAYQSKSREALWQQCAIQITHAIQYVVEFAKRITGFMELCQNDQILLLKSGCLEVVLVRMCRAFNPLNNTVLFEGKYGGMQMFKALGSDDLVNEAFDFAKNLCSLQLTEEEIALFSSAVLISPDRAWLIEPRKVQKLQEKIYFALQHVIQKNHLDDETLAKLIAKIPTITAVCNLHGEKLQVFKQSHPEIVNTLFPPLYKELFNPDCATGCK
Chain of human Peroxisome Proliferator-activated Receptor delta (PPARd), PPARD (gene 5467) (Q03181 whole entry, looked up, the tested form may be a part): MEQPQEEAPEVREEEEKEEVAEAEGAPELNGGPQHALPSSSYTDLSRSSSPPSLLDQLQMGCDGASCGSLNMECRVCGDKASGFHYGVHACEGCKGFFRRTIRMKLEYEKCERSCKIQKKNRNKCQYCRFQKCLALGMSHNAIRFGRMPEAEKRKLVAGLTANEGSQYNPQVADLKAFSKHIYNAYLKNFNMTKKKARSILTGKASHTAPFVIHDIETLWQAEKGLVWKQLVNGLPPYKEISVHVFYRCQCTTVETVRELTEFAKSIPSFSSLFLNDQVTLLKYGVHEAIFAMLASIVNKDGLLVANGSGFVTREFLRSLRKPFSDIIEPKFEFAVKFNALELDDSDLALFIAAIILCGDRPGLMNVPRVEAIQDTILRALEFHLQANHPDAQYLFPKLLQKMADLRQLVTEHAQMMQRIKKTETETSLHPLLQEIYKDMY

Consider `CO[C@H]1/C=C/O[C@@]2(C)Oc3c(C)c(O)c4c(O)c(c(/C=N/N5CCN(C)CC5)c(O)c4c3C2=O)NC(=O)/C(C)=C\C=C\[C@H](C)[C@H](O)[C@@H](C)[C@@H](O)[C@@H](C)[C@H](OC(C)=O)[C@@H]1C`, for which the result in test [1], in test [2], in test [3], in test [4], in test [5] and in test [6] was inactive. In addition, the call in test [7], in [8], in test [9], in test [10], in test [11] and in [12] was inactive. For the same compound, the outcome in [13] and in test [14] was inactive.

Usually AC50 stands for the concentration giving half of the maximal activity seen. As for `COc1ccc2cc(S(=O)(=O)N[C@H](CC(=O)N[C@H](Cc3ccc(CN4[C@H](C)CCC[C@@H]4C)cc3)C(=O)N(C)C(C)C)c3ccc4c(c3)OCO4)ccc2c1`, the call in test [15], in test [16], in [6], in test [8], in [9] and in test [14] was inactive. For the same compound, the AC50 in test [3] is 22 µM (active); in [10], 12.5 µM (active); in [11] it was 8.16 µM (active); in test [12] it was 24.3 µM (active); in [13], 16.3 µM (active).

Regarding `CC(O)CC(C)(C)O` (stereo not drawn), the compound was classed as inactive in test [15], in test [2], in test [3], in test [16], in test [17] and in test [18]. The compound was called inactive in test [5], in test [6], in test [19], in test [7], in test [8] and in [9]. Further, the result in [10], in [11], in test [12] and in test [13] was inactive.

For the compound `CC/C(=C(/CC)c1ccc(O)cc1)c1ccc(O)cc1`, the AC50 in test [20] is 32.8 µM (active); in test [3], 20 µM (active); in [19], 6.68 µM (active) [middle of 4 runs]; in [8], 31.5 µM (active); in test [9], 29.9 µM (active); in test [10] it was 31 µM (active). Besides, the results for the AC50 in test [11], in test [12] and in test [13] were 15.9 µM (active), 27.7 µM (active) and 32.6 µM (active), respectively. Further, the call in test [17], in test [18], in test [6] and in [19] was inactive.

Turning to `CCN(Cc1cccc(S(=O)(=O)O)c1)c1ccc(C(=C2C=CC(=[N+](CC)Cc3cccc(S(=O)(=O)O)c3)C=C2)c2ccccc2S(=O)(=O)[O-])cc1`, the compound was called inactive in test [1], in [3], in test [4], in [16], in [18] and in test [6]. In addition, the compound was classed as inactive in test [7], in [8], in [9], in test [10], in test [11] and in [12]. Besides, the result in test [13] was inactive.

With `CCCC(=O)OCCC(C)C`, the compound was called inactive in test [2], in test [3], in [17], in test [5], in [7] and in test [8]. The result in [9], in test [10], in [11], in [12] and in test [13] was inactive.
